# Test results: PubChem BioAssay (NCATS)
# Inconclusive results are not listed. The source made the active and inactive calls. Calls come from the whole dose curve; as a rule, active = well fitted inhibition curve with a large enough effect; inconclusive = small, poorly fitted or top-dose-only effect; inactive = no such curve, though single readings can be large or run the other way. *1 amine or outer side, *2 acyl side, *3 side chain or, on linkers, in order; H or OH if unused. Where a SMILES comes first, the peptide text is derived from it. Bridges are numbered along the chain shown (N, C = ends). X6 = O=C(CCC[*:2])[*:1]
# Tested on: Zika virus NS2B-NS3 protease (linked construct)
# Assay: Primary screen NINDS Rhodamine qHTS for Zika virus inhibitors (AID 1347160); note: nearly all actives have a fitted effect of over 55% in size
# Settings: purified NS2B-NS3 protease, Rhodamine110 substrate fluorescence; series mostly up to 57.1 µM; activity change, negative = inhibition: at the top concentration
# Description: Avindra Nath, Ph.D., National Institute of Neurological Disorders and Stroke (NINDS), Bethesda, MD
# Radhakrishnan Padmanabhan, Ph.D., Georgetown University (GU), Washington D.C.
# Zika Virus causes congenital defects, including microcephaly and is associated with Guillain-Barre syndrome, eningoencephalitis and myelitis in infected adult. […] Using a target-based approach, we hope to establish a screening paradigm to uncover novel, cell-active NS2B-NS3 protease (Zika Virus) specific inhibitors from NCATS' collection of small molecules using qHTS.
# Four assay panel was created to identify potential Zika Virus inhibitors. Namely, (1) GU unlinked NS2B-NS3 AMC tagged protease qHTS, (2) GU unlinked NS2B-NS3 Rhodamine tagged protease qHTS, (3) NINDS linked NS2B-NS3 AMC tagged protease qHTS, (4) NINDS linked NS2B-NS3 Rhodamine tagged protease qHTS. Active compounds were re-acquired and re-screened to confirm inhibition. Inhibitors were further screened against various confirmatory and counterscreens in dose response format.
# Early Translation Branch (ETB)
# National Center for Advancing Translational Sciences (NCATS), Rockville, MD
# National Institute of Health (NIH), Bethesda, Maryland
# For the linked assay, Nath lab (NINDS) provided the purified linked NS2B-NS3 protease which is consists of hydrophilic domain of NS2B linked to the NS3 protease domain by a flexible (-[…]-) linker. Control compound aprotinin is obtained from Thermo Scientific (#78432; Waltham, Massachusetts). Rhodamine110 substrate ([N-Cbz]-Nle-Lys-Arg-Arg-Rhod110-Arg-Arg-Lys-Nle-[N-Cbz]) was purchased from either Genscript or Bachem.
# 1536-well Protease (Rhodamine110 Substrate) Assay:
# Briefly, 3 microL of enzyme (25 nM final concentration), in assay buffer (10 mM Tris-HCl pH 8.0 with 0.01% Tween 20) were dispensed into a 1,536-well solid-bottom black plate (Greiner Bio One, Monroe, NC). Twenty-three nL of compounds (final concentration range 7.28 nM to 114 microM) or control Aprotinin (final concentration range 3.47 nM to 114 microM) were transferred via Wako Pin-tool (Wako Automation, Richmond, VA). Samples were incubated (room temperature, protected from light) for 15 minutes followed by a 1 microL Rhodamine110 substrate addition (1.5 microM final concentration). Plates were then immediately read on a ViewLux High-throughput CCD imager (PerkinElmer, Waltham, MA) equipped with FITC fluorescence optics (480(20) nm excitation, 540(25) nm emission), then incubated (room temperature, protected from light) for 15 minutes (~15% conversion). The change in fluorescence intensity over the 15-minute reaction period was normalized against no-inhibitor and no-enzyme controls and the resulting percent inhibition data were fitted to a 4-parameter Hill equation. Aprotinin was used as intraplate control.
# % is set by controls: 0 for no effect and ±100 for the full control effect; potency is the fitted concentration of half-maximal effect.
SMILES,"activity change, negative = inhibition",Potency,outcome
CC[C@H]1OC(=O)[C@H](C)[C@@H](OC2C[C@@](C)(OC)[C@@H](O)[C@H](C)O2)[C@H](C)[C@@H](OC2O[C@H](C)C[C@H](NC)[C@H]2O)[C@](C)(O)C[C@@H](C)CN(C)[C@H](C)[C@@H](O)[C@]1(C)O (stereo not given in full),15.3% (inactive),,
COc1cc(C(O)C(CO)Oc2ccc(CCCO[C@@H]3O[C@@H](C)[C@H](O)[C@@H](O)[C@H]3O)cc2OC)ccc1O (stereo not given in full),-23.8% [at 33.1 µM] (inactive),,
O=C(O)c1cnn(-c2nc3cc(OC(F)(F)F)c(Cl)cc3[nH]2)c1,,2 µM (active),
Cc1cccc(-c2[nH]c(CNc3ccccc3F)nc2-c2ccc3ncnn3c2)n1,9.69% (inactive),,
CCOc1c2c(c(OCC)c3ccccc13)C(=O)N(c1ccc(CC(=O)NS(=O)(=O)c3ccccc3)cc1)C2,,8.91 µM (active),
C[C@]12CCC(=O)C=C1[C@@H](O)C[C@@H]1[C@@H]2[C@@H](O)C[C@@]2(C)[C@H]1CC[C@]2(O)C(=O)CO,18.7% (inactive),,
O=c1c2cccnc2n(-c2cccc([N+](=O)[O-])c2)c(=O)n1Cc1ccncc1,55% (inactive),,
CC(=O)O[C@H](C[C@@H](C)[C@H]1C(=O)[C@H](O)[C@@]2(C)[C@@H]3CCC4C(C)(C)[C@@H](O[C@@H]5OC[C@H](O)[C@H](O)[C@H]5O)CC[C@@]45C[C@@]35CC[C@]12C)[C@@H]1OC1(C)C (stereo not given in full),-5.08% [at 15.1 µM] (inactive),,
COc1ccc(C(=O)O[C@H]2CC(C)=CC[C@@]3(C)[C@@H](OC(C)=O)C[C@@](O)(C(C)C)[C@H]23)cc1,-21.4% [at 33.1 µM] (inactive),,
CC(C)Nc1cc(-c2c[nH]c(C(=O)N[C@H](CO)c3cccc(Cl)c3)c2)c(Cl)cn1,22.2% (inactive),,
CC1=CC(=O)OC(C)(CC(C)(O)C(=O)O)C1 (stereo not given),52.8% (inactive),,
CCOC(=O)c1ccc(N(C)c2csc(-c3ccccc3)n2)cc1,-3.63% (inactive),,
NCc1c[nH]c(=S)n1C1CCc2c(F)cc(F)cc2C1 (stereo not given),42.7% (inactive),,
CCC[C@@H]1C[C@@H](C(=O)N[C@@H]([C@H]2O[C@H](SC)[C@H](O)[C@@H](O)[C@@H]2O)[C@@H](C)O)N(C)C1,11.7% (inactive),,
CC(=O)O[C@H]1CC[C@@]2(CI)C(=CC[C@@H]3[C@@H]2CC[C@]2(C)[C@@H]([C@H](C)CCCC(C)C)CC[C@@H]32)C1,7.05% [at 10.7 µM] (inactive),,
COC1CC(=O)C23C(=O)NC(CC(C)C)C2C(C)C(C)=CC3/C=C(\C)CCC1O (stereo not given),5.7% [at 33.1 µM] (inactive),,
CC[C@H](C)[C@@H]1NC(=O)[C@H](Cc2ccc(OC)cc2)NC(=O)CCCSC[C@@H](C(=O)N2CCC[C@H]2C(=O)N[C@@H](CC(C)C)C(=O)NCC(N)=O)NC(=O)[C@H](CC(N)=O)NC(=O)[C@H](CCC(N)=O)NC1=O (Y(Me)IQNCPLG-NH2; linker N-5 via X6),-15% [at 33.1 µM] (inactive),,
COC(=O)[C@@]1(O)C=CC[C@@H]2[C@@]3(C)C[C@@H](c4ccoc4)OC(=O)[C@H]3CC[C@]21C,23.5% [at 33.1 µM] (inactive),,
CC(=O)O[C@@H]1[C@H](O[C@@H]2OC[C@](O)(CO)[C@H]2O)[C@@H](O[C@@H]2O[C@@H](C)[C@H](O)[C@@H](O)[C@H]2O)[C@H](OC(=O)[C@]23CCC(C)(C)C[C@H]2C2=CCC4[C@@]5(C)C[C@H](O)[C@H](O[C@@H]6O[C@H](C(=O)O)[C@@H](O)[C@H](O)[C@H]6O)[C@@](C)(C(=O)O)C5CC[C@@]4(C)[C@]2(C)CC3)O[C@@H]1C (stereo not given in full),-17% [at 15.1 µM] (inactive),,
O=C(OCc1cccc(O)c1O[C@@H]1O[C@H](CO)[C@@H](O)[C@H](O)[C@H]1O)C1(O)C(=O)C2C=CC1C1C=CC(=O)C(O)(C(=O)OCc3cccc(O)c3O[C@@H]3O[C@H](CO)[C@@H](O)[C@H](O)[C@H]3O)C21 (stereo not given in full),9.86% [at 15.1 µM] (inactive),,

SMILES,"activity change, negative = inhibition",Potency,outcome
C=CC(C)(O)CC/C=C(/C)C(=O)OC1C(OC2OCC(OC3OC(CO)C(O)C(O)C3O)C(OC3OCC(O)C(OC4OC(C)C(O)C(O)C4O)C3O)C2O)COC(OC(=O)C23CCC(C)(C)CC2C2=CCC4C5(C)CCC(OC6OC(CO)C(OC7OC(CO)C(O)C(OC8OCC(O)C(O)C8O)C7O)C(O)C6O)C(C)(C)C5CCC4(C)C2(C)CC3O)C1O (stereo not given),4.71% [at 10.7 µM] (inactive),,
COc1ccc2cc(OCC3(C(=O)O)CN(C(=O)c4ccc(F)cc4)C3)ccc2c1,-24.5% (inactive),,
CC(=O)OCC1=C[C@H](O)[C@@H]2C(C(=O)O)=CO[C@@H](O[C@@H]3O[C@H](CO)[C@@H](O)[C@H](O)[C@H]3O)[C@H]12,18.7% [at 33.1 µM] (inactive),,
C[C@H]1[C@H](C)CC[C@]2(C(=O)O[C@@H]3O[C@H](CO)[C@@H](O)[C@H](O)[C@H]3O)CC[C@]3(C(=O)O)C(=CCC4[C@@]5(C)CC[C@H](O[C@@H]6O[C@H](CO)[C@@H](O)[C@H](O)[C@H]6O)C(C)(C)C5CC[C@]43C)[C@H]12 (stereo not given in full),-20% [at 15.1 µM] (inactive),,
O=C(/C=C/c1ccc(O)cc1)OC[C@]12O[C@H]1[C@@H](O)[C@@H]1C=CO[C@@H](O[C@@H]3O[C@H](CO)[C@@H](O)[C@H](O)[C@H]3O)[C@@H]12,-0.0624% [at 33.1 µM] (inactive),,
C=C1CCC2C(C)(COC3OC(COC(=O)CC(=O)O)C(O)C(O)C3O)CCCC2(C)C1CCC1=CCOC1=O (stereo not given),-4.11% [at 33.1 µM] (inactive),,
C=C(C(=O)OC)C1CCC2(C)C(O[C@@H]3O[C@H](CO)[C@@H](O)[C@H](O)[C@H]3O)CC(=O)C(C)C2C1O (stereo not given in full),-27.1% [at 33.1 µM] (inactive),,
COCC(=O)N1CCc2cc(-c3csc(NC(=O)c4cc(OC)cc(OC)c4)n3)ccc21,21.6% (inactive),,
O=c1c2ccccc2nc2n1CCC2O (stereo not given),7.72% [at 112 µM] (inactive),,
CC(=O)Oc1cc2c(s1)CCN([C@H](C(=O)C1CC1)c1ccccc1F)C2,15.8% (inactive),,
COc1cc(C/C(=C/NC(C)=O)N(CC(=O)Cc2ccccc2)C(C)=O)cc2c1OCO2,36.9% [at 33.1 µM] (inactive),,
CCNC(=O)CCC/C=C\C[C@@H]1[C@@H](/C=C/C(O)CCc2ccccc2)[C@@H](O)C[C@@H]1O (stereo not given in full),13.3% (inactive),,
Cc1cc(C)cc(NC(=O)Cc2ccc(OC(C)(C)C(=O)O)cc2)c1,,,inactive
C/C=C(\C)C(=O)O[C@@H](C)[C@H]1CC[C@]2(O)C3CCC4C[C@@H](OC5CC(OC)C(OC6CC(OC)C(OC7CC(OC)C(OC8OC(C)C(OC9OC(CO)C(O)C(O)C9O)C(OC)C8O)C(C)O7)C(C)O6)C(C)O5)CC[C@]4(C)C3[C@H](O)[C@@H](O)[C@]12C (stereo not given in full),6.1% [at 10.7 µM] (inactive),,
OC[C@H]1O[C@@H](n2cnc3c2NC=NC[C@H]3O)C[C@@H]1O,,,inactive
Nc1nonc1C(=Nc1ccc(F)c(Cl)c1)NO,,,inactive
CC(O)(CC(=O)O)CC(=O)O[C@@H]1[C@@H](O)[C@H](OCCc2ccccc2)O[C@H](CO)[C@H]1O (stereo not given in full),-12.7% [at 33.1 µM] (inactive),,
COC(=O)C1=CO[C@@H](O[C@@H]2O[C@H](CO)[C@@H](O)[C@H](O)[C@H]2O)[C@@H]2[C@@H](C(=O)OC)[C@@H](O)C(O)[C@H]12 (stereo not given in full),43.1% [at 33.1 µM] (inactive),,
c1ccc(Nc2nc3c(s2)CCCc2[nH]ncc2-3)nc1,8.9% (inactive),,
CO[C@@H]1COCC[C@@H]1N[C@@H]1CC[C@@](C(=O)N2CCc3ncc(C(F)(F)F)cc3C2)(C(C)C)C1,2% [at 15.1 µM] (inactive),,
